An excerpt weighted towards active compounds, which were near 8.1% of everything screened.
ELG1 DNA repair: qHTS screen for small molecules that inhibit ELG1-dependent DNA repair in human embryonic kidney (HEK293T) cells expressing luciferase-tagged ELG1; HEK293T ELG1-luciferase reporter, luminescence, 16 h; DNA damage induced by 5-fluorouridine; Potency, µM (titrated, usually from 46.1 µM), inactives show at the highest dose activity change, negative = inhibition, usual class: inhibitors; 330,000 tested, 2.3% active; note: % is set by controls: 0 for no effect and ±100 for the full control effect; nearly all actives have a fitted effect of over 55% in size
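Overnight (16 hr) co-exposure of 2,000 cells/well to 5-fluorouridine and compound at 37 °C preceded detection. Luciferase was quantified via ONE-Glo luminescence; loss of signal denotes inhibition.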
KB-V1 MDR tox: qHTS assay for MDR1-selective chemotherapeutics: Primary screen using the drug-selected MDR subline cells KB-V1; Potency, µM (top dose mostly 46.1 µM), hits mostly cytotoxic; 400,000 tested, 3.4% active; KB-V1 MDR cells viability, CellTiter-Glo, 72 h; note: % is set by controls: 0 for no effect and ±100 for the full control effect; nearly all actives have a fitted effect of over 60% in size
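Potencies derive from concentration-effect curves fitted to normalized luminescence (CellTiter-Glo) of KB-V1 cells treated for 72 h at 37 degrees C in phenol-red-free DMEM containing 10% FBS.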
MCF10A rerep: A quantitative high throughput screen for small molecules that induce DNA re-replication in MCF 10a normal breast cells | 350,000 tested, 2.9% active | Potency, µM (doses to about 46.1 µM), for the others: at the top dose activity, positive = re-replication, usual class: activators | MCF 10A DNA re-replication, Hoechst nuclear intensity, 48 h | AID 624296, 2012; note: % of control where 0% means no effect; nearly all actives have a fitted effect of over 50% in size
KB-3-1 tox: qHTS assay for MDR1-selective chemotherapeutics: Primary screen using the parental adenocarcinoma cell KB-3-1 | KB-3-1 viability, CellTiter-Glo ATP luminescence, 72 h | Potency, µM (doses to about 46.1 µM), most hits filed as cytotoxic | 400,000 tested, 1.4% active | AID 1347075, 2019; note: % is set by controls: 0 for no effect and ±100 for the full control effect; nearly all actives have a fitted effect of over 60% in size
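Parental KB-3-1 viability, qHTS format: 72 h compound exposure, 37 °C; CellTiter-Glo; media-only wells and DMSO plates as controls; concentration-effect fits on corrected data.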
SW480 rerep: A quantitative high throughput screen for small molecules that induce DNA re-replication in SW480 colon adenocarcinoma cells; 340,000 tested, 1.8% active; SW480 DNA re-replication, Hoechst DNA content imaging, 48 h; Potency, µM (series often up to 46.1 µM), inactives show top-dose re-replication activation, most hits filed as activators; AID 624297, 2012; note: % of control where 0% means no effect; nearly all actives have a fitted effect of over 55% in size
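First, 250 cells per well were seeded. Next, compound or vehicle (23 nL) was pinned in, plates sat 48 hr at 37 C. Finally Hoechst was added for 40 min before fluorescence scanning.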
An asterisk follows results filed as active; i = inactive; ? = inconclusive; . = no result given; ! = a repeat was not active. Calls come from the whole dose curve; as a rule, active = well fitted curve in the direction sought with a large enough effect; inconclusive = small, poorly fitted or top-dose-only effect, or another doubt; inactive = no such curve, though single readings can be large; an effect the other way counts as inactive or inconclusive. Potency is the fitted concentration of half-maximal effect.

SMILES	ELG1 DNA repair	KB-V1 MDR tox	MCF10A rerep	KB-3-1 tox	SW480 rerep
O=C(NCc1ccccc1)Nc1cccn(Cc2cccc(F)c2)c1=O	5.3%	?	2.2%	i	1.8%
CC(C)(C)C(=O)CSc1n[nH]c(-c2ccccc2)n1	.	i	.	i	.
COc1ccc(C(=O)Nc2cnn(Cc3ccc(Cl)cc3)c2)cc1OC	?	i	11.6µM*	5.8µM*	-694.3%
CCC(CO)[n+]1c(C)cc(/C=C2\Sc3ccccc3N2Cc2ccccc2)cc1C (stereo not given)	?	i	?	1.64µM*	?
COc1ccc(-c2cnc(N)nc2-c2ccc(OC)cc2O)cc1	23.1µM*	i	15.3%	i	0.1%
CC1=C(C(=O)OCCOc2ccccc2)C(c2ccsc2)NC(=O)N1C (stereo not given)	23.1µM*	?	4.2%	i	-0.8%
O=C(CSc1nc2ccccc2c(=O)[nH]1)Nc1ccc([N+](=O)[O-])cc1	18.3µM*	?	?	?	?
CS(=O)(=O)N1CCN(c2ccccc2NC(=O)c2ccc([N+](=O)[O-])o2)CC1	23.1µM*	?	?	i	2.3%
Cc1ccc(-c2c(C(=O)NCc3ccc(F)cc3)oc(=O)c3ccccc23)cc1	?	16.4µM*!	8.6%	i	0.2%
CCN1C(=O)[C@@H]2[C@@H](c3ccc(-c4ccc(OC)cc4)c(OC)c3)N3CCCC[C@@]3(C(=O)OC)[C@@H]2C1=O	-22.3%	i	-19.8%	i	?
N#Cc1c(N)n(-c2ccc(C(=O)O)cc2)c2nc3ccccc3nc12	0.0%	i	18.4µM*	i	?
COc1ccccc1N1CCN(C(CNC(=O)C(=O)NCCCN(C)C)c2cccnc2)CC1 (stereo not given)	.	i	.	i	.
CCn1ncc(CN2CCCC(C(=O)Nc3cccc(-c4cc5ccccc5[nH]4)c3)C2)c1C (stereo not given)	-8.0%	?	16.4µM*	?	?
CCN(CC)S(=O)(=O)c1ccc(N2CCCC2)c(NC(=O)c2nn(C)c(=O)c3ccccc23)c1	18.3µM*	i	1.0%	i	0.9%
CCCC[C@@H]1Cc2[nH][nH]c(=O)c2[C@H](c2ccc3ccccc3c2)O1	.	i	.	i	.
O=C(NCCN1CCOCC1)c1ccc(/C=C2\Sc3ccccc3N(Cc3ccccc3F)C2=O)cc1	20.6µM*	?	?	i	18.4µM*
CC(=O)Nc1ccc(Sc2ccc([N+](=O)[O-])o2)cc1	.	?	1.84µM*	i	5.8µM*
CCOC1=C2CN(S(=O)(=O)c3ccc(C)cc3)[C@H](c3cccc4ccccc34)C[C@H]2[C@H]2C(=O)N(c3ccccc3)C(=O)[C@H]2C1	.	i	.	i	.
CC(=O)Nc1ccc(S(=O)(=O)N2CC3(C)CC2CC(C)(C)C3)cc1 (stereo not given)	3.7%	i	-1.2%	i	29.8%
CC(=O)c1c(C)[nH]c(C(=O)OCC(=O)N2CCN(S(=O)(=O)c3ccc(C)cc3)CC2)c1C	-13.4%	i	7.6%	i	-31.2%
O=C(N/N=C/c1ccccc1)c1ccc(NC(=O)c2ccc(F)cc2)cc1	0.5%	i	0.1%	i	-7.5%
Cc1ccccc1N1CC(c2nc3ccccc3n2Cc2ccc(Br)cc2)CC1=O (stereo not given)	.	i	.	?	.
N#Cc1cccc(NC(=O)c2cc(C3CCCCN3C(=O)c3ccc4c(c3)CCO4)on2)c1 (stereo not given)	.	i	.	i	.
c1ccc(C(c2nnnn2Cc2ccco2)N2CCN(c3nc4ccccc4s3)CC2)cc1 (stereo not given)	20.6µM*	?	20.6%	i	-3.8%
CSCCC(NS(=O)(=O)c1ccc2c(c1)OCCO2)C(=O)N(C)Cc1ccc(C)cc1 (stereo not given)	-21.9%	?	?	i	17.7%
SMILES	ELG1 DNA repair	KB-V1 MDR tox	MCF10A rerep	KB-3-1 tox	SW480 rerep
Cc1ccc(NC(=S)NC(NC(=O)c2ccco2)C(Cl)(Cl)Cl)cc1 (stereo not given)	?	i	16.4µM*	i	9.3%
Cc1nc(Nc2ccccc2Br)c2nnn(Cc3ccccc3)c2n1	-0.9%	i	24.7%	i	-0.7%
C=CCc1c(C)c(C#N)c2nc3ccccc3n2c1N1CCCCC1	?	i	13.0%	?	?
Cc1ccc([N+](=O)[O-])cc1S(=O)(=O)NCCc1c(C)[nH]c2c(C)cccc12	-2.4%	i	12.9%	i	-4.5%
CCCCC(O)(c1ccc(OC)cc1)C(CN1CCOCC1)c1ccccc1 (stereo not given)	?	?	7.7%	i	25.0%
O=C(COC(=O)C1(c2ccc(F)cc2)CCCC1)N1CCc2ccccc21	-15.4%	20.6µM*	15.9%	i	-54.2%
Cc1ccccc1-c1nn2c(=O)cc(CN3CCN(C(=O)c4ccc(C(C)(C)C)cc4)CC3)nc2s1	.	i	.	i	.
COc1ccc(S(=O)(=O)N2CCOCC2)cc1NC(=O)COc1ccc(C)cc1	?	.	-2.8%	.	9.0%
Cc1ccc(-c2noc(C3CCCN(C(=O)c4ccc(F)cc4F)C3)n2)cc1 (stereo not given)	-13.6%	?	?	?	3.7%
COc1ccc(/C=C/C(=O)NC(=S)NNC(=O)c2cccs2)cc1	?	?	10.3µM*	?	23.1µM*
COc1ccc(CN2C[C@@H](CO)O[C@@H](n3cnc4c(NC5CC5)ncnc43)C2)cc1	.	i	.	i	.
Cc1[nH]c2c(C)cccc2c1CCNS(=O)(=O)c1cccc([N+](=O)[O-])c1	-15.7%	23.1µM*	-6.8%	?	-5.2%
CCOc1ccc(S(=O)(=O)Nc2ccccc2SC)cc1	-0.1%	16.4µM*	-9.0%	?	6.2%
CCc1ccc(C(=O)CSc2nc3cc(S(=O)(=O)N4CCOCC4)ccc3n2CC)cc1	10.8%	20.6µM*	-1.8%	i	12.7%
CCN(CC)c1ccc(/C=C/c2ccc3ccccc3n2)cc1	.	?	.	2.31µM*	.
COc1ccc(-c2nnc(-c3cc4ccccc4oc3=O)o2)cc1	?	i	-0.7%	i	1.7%
COc1ccc(-n2ncc3c(N4CCN(Cc5ccccc5)CC4)ncnc32)cc1	?	13µM*	20.6µM*	?	?
COC(=O)c1nnn(CC(=O)Nc2cc(F)ccc2F)c1C(=O)OC	.	i	.	?	.
Cc1ccc(Cl)cc1N1CCN(C(=O)COc2ccc3c(c2)CCC3)CC1	-9.2%	i	13µM*	?	20.5%
CCN1/C(=C2\SC(=S)N(Cc3ccccc3)C2=O)Sc2ccccc21	-2.7%	i	-2.0%	i	-42.2%
CCSc1nc2ccccc2n1C(=O)/C=C\c1ccc(OC)c(OC)c1	?	?	4.11µM*	?	8.2µM*
Nc1c(C(=O)N/N=C/c2ccccc2Cl)oc2nc(-c3ccccc3)cc(-c3ccco3)c12	?	i	8.2µM*	?	18.4µM*
O=C(Cn1ncc2c3ccccc3n(Cc3ccc(Cl)cc3)c2c1=O)NC1CCCCCC1	.	i	.	i	.

Source: PubChem
